# Source: PubChem BioAssay AID1159580 (chemical genetic matrix, 2015)
# Hit rate of the full screen: of about 5,500 compounds, about 2,000 (36%) were called active. About 18% were inconclusive and are not listed. This is one part of the list. Values without a mark were called inactive. No stated cut-off is given here; in the data, active means normalized growth mostly below about 0.91 (no sharp cut-off); inconclusive means no clear call, values can overlap the other calls; inactive means mostly above about 0.92.
# Assay: chemical genetic growth profiling, strain panel (AID 1159580);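 further: tested at 20 µM; growth read once vehicle control cultures reached saturation at 30 °C; 1 = growth at the plate median or of vehicle wells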
# Settings: growth OD
compound,measurement,setting,value
CC(Cc1cccc(C(F)(F)F)c1)NCCOC(=O)c1ccccc1 (stereo unspecified),normalized growth,"S. cerevisiae deletion strains, locus YNL071W, strain lat1, stronger effect = lower value",0.996
same,normalized growth,"S. cerevisiae deletion strains, locus YNL128W, strain TEP1, stronger effect = lower value",0.951
same,normalized growth,"S. cerevisiae deletion strains, locus YNL153C, strain GIM3, stronger effect = lower value",0.938
same,normalized growth,"S. cerevisiae deletion strains, locus YNL183C, strain NPR1, stronger effect = lower value",0.895
same,normalized growth,"S. cerevisiae deletion strains, locus YNL209W, strain ssb2, stronger effect = lower value",0.963
same,normalized growth,"S. cerevisiae deletion strains, locus YNL233W, strain BNI4, stronger effect = lower value",0.877
same,normalized growth,"S. cerevisiae deletion strains, locus YNL248C, strain rpa49, stronger effect = lower value",0.906
same,normalized growth,"S. cerevisiae deletion strains, locus YNL250W, strain rad50, stronger effect = lower value",1.03
same,normalized growth,"S. cerevisiae deletion strains, locus YNL271C, strain bni1, stronger effect = lower value",1.01
same,normalized growth,"S. cerevisiae deletion strains, locus YNL298W, strain CLA4, stronger effect = lower value",1.01
same,normalized growth,"S. cerevisiae deletion strains, locus YNL307C, strain MCK1, stronger effect = lower value",0.974
same,normalized growth,"S. cerevisiae deletion strains, locus YNL322C, strain KRE1 (second series), stronger effect = lower value",1.01
same,normalized growth,"S. cerevisiae deletion strains, locus YNL322C, strain KRE1, stronger effect = lower value",1.01
same,normalized growth,"S. cerevisiae deletion strains, locus YNR049C, strain mso1, stronger effect = lower value",0.998
same,normalized growth,"S. cerevisiae deletion strains, locus YNR052C, strain pop2, stronger effect = lower value",0.921
same,normalized growth,"S. cerevisiae deletion strains, locus YOL006C, strain TOP1, stronger effect = lower value",0.605
same,normalized growth,"S. cerevisiae deletion strains, locus YOL012C, strain htz1",0.888
same,normalized growth,"S. cerevisiae deletion strains, locus YOL147C, strain pex11, stronger effect = lower value",1.01
same,normalized growth,"S. cerevisiae deletion strains, locus YOR001W, strain rrp6, stronger effect = lower value",0.92
same,normalized growth,"S. cerevisiae deletion strains, locus YOR061W, strain CKA2, stronger effect = lower value",0.994
same,normalized growth,"S. cerevisiae deletion strains, locus YOR069W, strain VPS5, stronger effect = lower value",0.995
same,normalized growth,"S. cerevisiae deletion strains, locus YOR070C, strain gyp1, stronger effect = lower value",0.985
same,normalized growth,"S. cerevisiae deletion strains, locus YOR080W, strain dia2, stronger effect = lower value",0.971
same,normalized growth,"S. cerevisiae deletion strains, locus YOR083W, strain WHI5, stronger effect = lower value",0.913
same,normalized growth,"S. cerevisiae deletion strains, locus YOR106W, strain vam3, stronger effect = lower value",0.906
same,normalized growth,"S. cerevisiae deletion strains, locus YOR136W, strain idh2, stronger effect = lower value",1.01
same,normalized growth,"S. cerevisiae deletion strains, locus YOR144C, strain elg1, stronger effect = lower value",1.02
same,normalized growth,"S. cerevisiae deletion strains, locus YOR184W, strain ser1, stronger effect = lower value",1.01
same,normalized growth,"S. cerevisiae deletion strains, locus YOR231W, strain MKK1, stronger effect = lower value",0.979
same,normalized growth,"S. cerevisiae deletion strains, locus YOR265W, strain rbl2, stronger effect = lower value",0.975
same,normalized growth,"S. cerevisiae deletion strains, locus YOR270C, strain vph1, stronger effect = lower value",0.72 (active)
same,normalized growth,"S. cerevisiae deletion strains, locus YOR290C, strain snf2, stronger effect = lower value",0.975
same,normalized growth,"S. cerevisiae deletion strains, locus YOR316C, strain cot1, stronger effect = lower value",1.03
same,normalized growth,"S. cerevisiae deletion strains, locus YPL051W, strain arl3, stronger effect = lower value",0.904 (active)
same,normalized growth,"S. cerevisiae deletion strains, locus YPL055C, strain LGE1, stronger effect = lower value",0.954
same,normalized growth,"S. cerevisiae deletion strains, locus YPL078C, strain atp4, stronger effect = lower value",0.944
same,normalized growth,"S. cerevisiae deletion strains, locus YPL106C, strain sse1, stronger effect = lower value",0.975
same,normalized growth,"S. cerevisiae deletion strains, locus YPL240C, strain hsp82, stronger effect = lower value",0.98
same,normalized growth,"S. cerevisiae deletion strains, locus YPL241C, strain CIN2, stronger effect = lower value",0.995
same,normalized growth,"S. cerevisiae deletion strains, locus YPL256C, strain CLN2, stronger effect = lower value",0.969
same,normalized growth,"S. cerevisiae deletion strains, locus YPR119W, strain clb2, stronger effect = lower value",1.02
same,normalized growth,"S. cerevisiae deletion strains, locus YPR141C, strain kar3, stronger effect = lower value",1.02
same,normalized growth,"S. cerevisiae deletion strains, locus YPR163C, strain tif3, stronger effect = lower value",0.928
same,normalized growth,"S. cerevisiae deletion strains, locus YPR167C, strain met16, stronger effect = lower value",1
same,normalized growth,"S. cerevisiae deletion strains, strain wtn01, stronger effect = lower value",0.978
same,normalized growth,"S. cerevisiae strains, strain wild type, stronger effect = lower value",0.955
